In the supplement of paper PMC9694430:

Assays:
Test in all cases: thermal shift delta Tm vs DMSO control; higher = stronger stabilization (binding)
Details in all cases: 12.5 µM; protein concentration 2 µM
LOC_OS01G01410-cb001 = test system: LOC_OS01G01410-cb001
How it was run: (§1)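 Purified, E. coli-expressed rice kinase domain constructs were tested by differential scanning fluorimetry in 96-well plates: 19.5 μl of 2 μM kinase in 100 mM potassium phosphate pH 7.5, 150 mM NaCl, 10% glycerol, 5 × SYPRO Orange, plus compound in DMSO. Fluorescence was read from 25°C to 95°C at 0.05°C/s. Melting temperatures came from Boltzmann fits, and the shift is the triplicate mean relative to protein with DMSO alone.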

LOC_OS01G02750-cb003 = test system: LOC_OS01G02750-cb003
How it was run: as §1

LOC_OS01G10900-cb004 = test system: LOC_OS01G10900-cb004
How it was run: as §1

LOC_OS01G13800-cb001 = test system: LOC_OS01G13800-cb001
How it was run: as §1

LOC_OS01G14860-cb001 = test system: LOC_OS01G14860-cb001
How it was run: as §1

LOC_OS01G21960-cb002 = test system: LOC_OS01G21960-cb002
How it was run: as §1

LOC_OS01G39600-cb002 = test system: LOC_OS01G39600-cb002
How it was run: as §1

LOC_OS01G48390-cb002 = test system: LOC_OS01G48390-cb002
How it was run: as §1

LOC_OS01G51400-cb002 = test system: LOC_OS01G51400-cb002
How it was run: as §1

LOC_OS01G52050-cb004 = test system: T1, LOC_OS01G52050-cb004
T1 sequence (whole entry): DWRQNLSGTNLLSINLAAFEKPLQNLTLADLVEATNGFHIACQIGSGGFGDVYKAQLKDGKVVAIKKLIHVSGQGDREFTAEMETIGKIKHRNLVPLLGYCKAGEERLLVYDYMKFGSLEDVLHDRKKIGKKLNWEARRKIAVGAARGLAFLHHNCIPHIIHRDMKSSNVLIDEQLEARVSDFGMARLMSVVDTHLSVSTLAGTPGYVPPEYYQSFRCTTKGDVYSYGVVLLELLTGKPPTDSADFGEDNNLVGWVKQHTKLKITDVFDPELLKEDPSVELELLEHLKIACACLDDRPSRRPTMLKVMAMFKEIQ
How it was run: as §1

Row | Structure (SMILES) | thermal shift delta Tm (LOC_OS01G01410-cb001) [°C] | thermal shift delta Tm (LOC_OS01G02750-cb003) [°C] | thermal shift delta Tm (LOC_OS01G10900-cb004) [°C] | thermal shift delta Tm (LOC_OS01G13800-cb001) [°C] | thermal shift delta Tm (LOC_OS01G14860-cb001) [°C] | thermal shift delta Tm (LOC_OS01G21960-cb002) [°C] | thermal shift delta Tm (LOC_OS01G39600-cb002) [°C] | thermal shift delta Tm (LOC_OS01G48390-cb002) [°C] | thermal shift delta Tm (LOC_OS01G51400-cb002) [°C] | thermal shift delta Tm (LOC_OS01G52050-cb004) [°C]
1 | CO[C@H]1C[C@@H]2CC[C@@H](C)[C@@](O)(O2)C(=O)C(=O)N2CCCC[C@H]2C(=O)O[C@H]([C@H](C)C[C@@H]2CC[C@@H](O)[C@H](OC)C2)CC(=O)[C@H](C)/C=C(\C)[C@@H](O)[C@@H](OC)C(=O)[C@H](C)C[C@H](C)/C=C/C=C/C=C/1C [Rapamycin (Sirolimus)] | 0.87 | 0.22 | -0.07 | -0.01 | 0.33 | 0.21 | 0.05 | 0.16 | 0.12 | -0.13
2 | NC(=O)c1cnc2[nH]ccc2c1N[C@@H]1[C@@H]2CC3C[C@H]1C[C@@](O)(C3)C2 | 3.91 | 3.77 | 1 | 0.16 | 5.61 | 2.38 | 5.22 | 4.09 | 0.18 | 4.66
3 | COc1ccc2c(Oc3ccc(NC(=O)c4c(C)n(CC(C)(C)O)n(-c5ccccc5)c4=O)nc3)ccnc2c1 | 0.36 | 1.62 | 0.28 | -0.07 | 1.58 | 0.62 | -0.29 | 0.51 | 0.18 | 1.2
4 | CCS(=O)(=O)N1CC(CC#N)(n2cc(-c3ncnc4[nH]ccc34)cn2)C1 | 0.57 | 1.52 | 0.33 | 0.37 | 2.29 | 1.23 | 0.17 | 0.14 | 0.39 | 1.36
5 | CN1CCN(c2ccc3nc(-c4c(N)c5c(F)cccc5[nH]c4=O)[nH]c3c2)CC1 [Dovitinib (TKI-258, CHIR-258)] | 6.03 | 2.05 | 2.59 | -0.2 | 0.79 | 2.56 | 2.01 | 1.63 | 0.56 | 3.72
6 | CN1C(=O)[C@@H](NC(=O)c2n[nH]c(Cc3ccccc3)n2)COc2ccccc21 | 0.8 | 1.65 | 0.07 | 0.83 | 0.52 | 0.05 | 0.62 | 0.43 | 0.45 | 2.47
